# Compounds without any hit were thinned out: in the full panel of roughly 79,000, 15% have a hit. The source made the active and inactive calls. Cut-off read from the data, not from the text of the source: active = growth inhibition above about 70%; inactive = the rest.
# What was measured:
# [1] = NCI Yeast Anticancer Drug Screen. Data for the rad50 strain (AID 155);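 note: 0% = growth of vehicle-only cultures of the same strain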; conditions: S. cerevisiae rad50 strain growth inhibition, stronger effect = higher value
# Summary of the method: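 Genetically altered yeast (DNA repair pathway); compound treatment; growth inhibition vs vehicle ctrl.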
# [2] = NCI Yeast Anticancer Drug Screen. Data for the mec2-1 strain (AID 157); conditions: S. cerevisiae mec2-1 strain, stronger effect = higher value
# Summary of the method: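 Growth inhibition is read against vehicle-treated controls after compound exposure of the mec2-1 yeast strain, which is defective in DNA damage repair or cell cycle control.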
# [3] = NCI Yeast Anticancer Drug Screen. Data for the sgs1 mgt1 strain (AID 161);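 note: 0% = growth of cultures given vehicle only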; conditions: S. cerevisiae sgs1 mgt1 strain, stronger effect = higher value
# Summary of the method: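 Growth of a repair-deficient yeast mutant was monitored after compound treatment and expressed as inhibition relative to vehicle-treated cultures.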
# [4] = NCI Yeast Anticancer Drug Screen. Data for the cln2 rad14 strain (AID 165);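 note: 0% = growth equal to vehicle treated cultures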; conditions: S. cerevisiae cln2 rad14 strain, stronger effect = higher value
# Summary of the method: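 Growth inhibition, relative to vehicle-treated controls, is the read-out. The test organism is a yeast strain with defined genetic alterations, cln2 rad14.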
# [5] = NCI Yeast Anticancer Drug Screen. Data for the bub3 strain (AID 167); conditions: S. cerevisiae bub3 mutant strain, stronger effect = higher value
# Summary of the method: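 Yeast carrying a defined mutation is treated with each compound, and growth is compared with that of vehicle-exposed cells to give inhibition.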
# [6] = NCI Yeast Anticancer Drug Screen. Data for the mlh1 rad18 strain (AID 175); conditions: S. cerevisiae mlh1 rad18 strain growth inhibition, stronger effect = higher value
# Summary of the method: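 Cells of a genetically altered yeast strain, deficient in DNA damage repair, were treated with compound. Their growth was then compared with that of vehicle-treated cultures to give inhibition.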
# [7] = at 5.0 µM (retest, dose inferred, filed as 0.5)
# [8] = at 50.0 µM (retest, dose inferred, filed as 5.0)
Compound,"growth inhibition [1, 7]","growth inhibition [1, 8]",growth inhibition ([1]; at 50.0 µM),"growth inhibition [2, 7]","growth inhibition [2, 8]",growth inhibition ([2]; at 50.0 µM),"growth inhibition [3, 7]","growth inhibition [3, 8]",growth inhibition ([3]; at 50.0 µM),"growth inhibition [4, 7]","growth inhibition [4, 8]",growth inhibition ([4]; at 50.0 µM),"growth inhibition [5, 7]","growth inhibition [5, 8]",growth inhibition ([5]; at 50.0 µM),"growth inhibition [6, 7]","growth inhibition [6, 8]",growth inhibition ([6]; at 50.0 µM)
CN(C(=O)c1ccccc1)C1(COC(=O)c2ccccc2)CCCCC1,-6% (inactive),3% (inactive),16.1% (inactive),-28% (inactive),-9% (inactive),-5.95% (inactive),-25% (inactive),-11% (inactive),-2.75% (inactive),1% (inactive),1% (inactive),21.3% (inactive),21% (inactive),28% (inactive),65.7% (inactive),16% (inactive),6% (inactive),9.9% (inactive)
COc1ccc(C(=O)C(c2ccc(OC)cc2)C2(O)C(=O)Nc3c(C)cc(Cl)cc32)cc1 (configuration not stated),21% (inactive),21% (inactive),-25.1% (inactive),-15% (inactive),-15% (inactive),89% (active),-9% (inactive),-9% (inactive),87.8% (active),3% (inactive),3% (inactive),69.7% (inactive),-3% (inactive),-3% (inactive),89.8% (active),-2% (inactive),-2% (inactive),38.7% (inactive)
C=CCOC(=O)C#CCCCC,-3% (inactive),1% (inactive),-5.25% (inactive),3% (inactive),2% (inactive),19.6% (inactive),-2% (inactive),2% (inactive),15.7% (inactive),-5% (inactive),5% (inactive),87.8% (active),-1% (inactive),11% (inactive),-12.8% (inactive),-1% (inactive),6% (inactive),-12.3% (inactive)
COc1ccc2ccc(=O)oc2c1CC=C(C)C,88% (active),98% (active),46.5% (inactive),13% (inactive),99% (active),37.6% (inactive),6% (inactive),99% (active),72.5% (active),7% (inactive),98% (active),-9.6% (inactive),14% (inactive),98% (active),62% (inactive),13% (inactive),98% (active),31.5% (inactive)
Nc1ccc2c(c1)S(=O)(=O)c1cc(O)ccc1O2,23% (inactive),18% (inactive),32.9% (inactive),10% (inactive),20% (inactive),-26.8% (inactive),13% (inactive),25% (inactive),-22.6% (inactive),11% (inactive),24% (inactive),-4.55% (inactive),21% (inactive),28% (inactive),-15.2% (inactive),8% (inactive),5% (inactive),-71% (inactive)
COc1ccc(C(=O)Cn2c(C(C)=O)nc3ccccc32)cc1,26% (inactive),66% (inactive),-23.6% (inactive),18% (inactive),36% (inactive),-21.1% (inactive),36% (inactive),73% (active),-14.5% (inactive),6% (inactive),32% (inactive),4% (inactive),31% (inactive),36% (inactive),-32.6% (inactive),28% (inactive),52% (inactive),-43.2% (inactive)
CCCCC(CC)COP(=O)(OCC(CC)CCCC)OCC(CC)CCCC (configuration not stated),0% (inactive),7% (inactive),15.8% (inactive),13% (inactive),-7% (inactive),10.6% (inactive),9% (inactive),18% (inactive),-2.85% (inactive),0% (inactive),-3% (inactive),0.85% (inactive),-5% (inactive),-11% (inactive),-6.75% (inactive),-4% (inactive),-12% (inactive),29.1% (inactive)
CCCCCN(CCCCC)CC(C)(C)C(O)c1ccc(OC)c2ccccc12 (configuration not stated),-2% (inactive),42% (inactive),51.9% (inactive),-4% (inactive),18% (inactive),47.6% (inactive),1% (inactive),81% (active),52.5% (inactive),-4% (inactive),27% (inactive),86.9% (active),0% (inactive),64% (inactive),33.2% (inactive),-2% (inactive),57% (inactive),77.3% (active)
CCCN(CCC)C(=O)CCC(C)=O,0% (inactive),-3% (inactive),-13.8% (inactive),1% (inactive),2% (inactive),-7.5% (inactive),1% (inactive),-1% (inactive),-23.8% (inactive),-7% (inactive),3% (inactive),41.5% (inactive),-1% (inactive),-3% (inactive),-18.4% (inactive),1% (inactive),-3% (inactive),17.1% (inactive)
CN(Cc1cnc2nc(N[Si](C)(C)C)nc(N[Si](C)(C)C)c2n1)c1ccc(C(=O)NC(CCC(=O)O[Si](C)(C)C)C(=O)O[Si](C)(C)C)cc1 (configuration not stated),19% (inactive),89% (active),91% (active),66% (inactive),97% (active),98.3% (active),2% (inactive),72% (active),64.7% (inactive),-8% (inactive),47% (inactive),26% (inactive),-4% (inactive),90% (active),69.7% (inactive),15% (inactive),81% (active),60.6% (inactive)
O=C(COc1ccc(Cl)c(Cl)c1)Nc1ccc[n+](Cc2ccc(Cl)c(Cl)c2)c1,-15% (inactive),99% (active),99.6% (active),1% (inactive),100% (active),99.5% (active),13% (inactive),99% (active),99.5% (active),2% (inactive),99% (active),99.2% (active),2% (inactive),99% (active),99.3% (active),39% (inactive),99% (active),98.8% (active)
CCCCCCN(CCCCCC)CCC(=O)c1ccc2cc(Cl)c3ccccc3c2c1,29% (inactive),90% (active),78.4% (active),-28% (inactive),95% (active),82% (active),33% (inactive),95% (active),78.2% (active),3% (inactive),88% (active),31.8% (inactive),5% (inactive),94% (active),33.2% (inactive),17% (inactive),91% (active),87.8% (active)
CC(=O)OC1=C(Br)CCc2ccccc21,13% (inactive),99% (active),98.2% (active),13% (inactive),100% (active),97.3% (active),41% (inactive),99% (active),91.2% (active),11% (inactive),98% (active),86.3% (active),18% (inactive),100% (active),88.3% (active),39% (inactive),99% (active),89.6% (active)
C=CCNC(=O)c1ccccc1C(=O)O,2% (inactive),28% (inactive),63.2% (inactive),1% (inactive),1% (inactive),36.6% (inactive),0% (inactive),1% (inactive),28.2% (inactive),2% (inactive),18% (inactive),23.6% (inactive),4% (inactive),7% (inactive),68.2% (inactive),3% (inactive),13% (inactive),46.7% (inactive)
Cc1cc(N=Nc2ccncc2C)ccc1N,-69% (inactive),98% (active),92.5% (active),-50% (inactive),87% (active),52.5% (inactive),-34% (inactive),98% (active),75.6% (active),-45% (inactive),92% (active),48.9% (inactive),-40% (inactive),98% (active),89% (active),-72% (inactive),96% (active),66.7% (inactive)
O=C1OCCCOC(=O)c2cc(ccc2O)OCC#CC#CCOc2ccc(O)c1c2,2% (inactive),-6% (inactive),12.6% (inactive),-4% (inactive),19% (inactive),8.75% (inactive),-1% (inactive),-3% (inactive),16.1% (inactive),4% (inactive),-4% (inactive),38.6% (inactive),2% (inactive),-6% (inactive),86.2% (active),0% (inactive),-4% (inactive),29.7% (inactive)
CCOCCNCc1ccc(Cl)c(Cl)c1,-145% (inactive),-89% (inactive),4.05% (inactive),-47% (inactive),-51% (inactive),0.1% (inactive),-60% (inactive),-90% (inactive),2.7% (inactive),-51% (inactive),-53% (inactive),21.1% (inactive),-67% (inactive),-50% (inactive),-5.85% (inactive),-144% (inactive),-85% (inactive),-7.9% (inactive)
NC(=O)NC(=O)N/N=C/c1ccc([N+](=O)[O-])o1,2% (inactive),25% (inactive),74.8% (active),1% (inactive),20% (inactive),22.9% (inactive),5% (inactive),27% (inactive),68.2% (inactive),-1% (inactive),12% (inactive),38% (inactive),-5% (inactive),17% (inactive),27.2% (inactive),4% (inactive),40% (inactive),61.5% (inactive)
CCCCCC1OC1CC1OC1CCCCCCCC(=O)OC (configuration not stated),-2% (inactive),1% (inactive),36.5% (inactive),-1% (inactive),-2% (inactive),18.8% (inactive),-4% (inactive),4% (inactive),40.4% (inactive),-4% (inactive),-8% (inactive),-27.4% (inactive),-1% (inactive),-7% (inactive),50.1% (inactive),4% (inactive),1% (inactive),59% (inactive)
